These results are taken from PubChem BioAssay (NCI).

About 83,000 compounds went through this panel and 20% of them were active in at least one assay; those are over-represented in the sample as a whole.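 Compound tested at a single concentration for 48 hours in 96-well plates; a percent growth value below 10 was scored as active.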 Values without a mark were called inactive. The source made the active and inactive calls.

Common to all, as to test: NCI-60 one-dose screen, 48 h (100 = growth as untreated, 0 = no growth, -100 = all killed)
What all share (settings): 10 µM unless noted

Test [1] has as its system SK-MEL-2 melanoma.
Test [2] relates to EKVX NSCLC.
For test [3], the system named is SN12C renal.
Test [4] has as its system UO-31 renal.
Test [5] has as its system TK-10 renal.
In test [6] the test system is ACHN renal.
For test [7], the system named is CAKI-1 renal.
Test [8] relates to A498 renal.
Test [9] deals with CCRF-CEM leukemia.
The test system of test [10] is RPMI-8226 leukemia.
The test system of test [11] is OVCAR-8 ovarian.
Test [12] deals with OVCAR-5 ovarian.
In test [13] the test system is OVCAR-4 ovarian.
In test [14] the test system is SK-OV-3 ovarian.
For test [15], the system named is IGROV1 ovarian.
Test [16] deals with OVCAR-3 ovarian.
In test [17] the test system is HS 578T breast.
The subject of test [18] is NCI/ADR-RES ovarian.
Test [19] relates to MOLT-4 leukemia.
The subject of test [20] is SR leukemia.

`CC(=O)/C(=C/c1cccc(Cl)c1)C(=O)c1ccccc1`: the growth in [1] is 94.9%; in [2], 98.6%; in test [3] it was 100%; in test [4] it was 72.1%; in [5], 96.6%; in test [6], 88.6%. Also, the growth in test [7] was 95.3%; in test [8] it was 119%; in test [9] it was 40.2%; in test [10], 16.8%; in test [11], 85.2%; in [12], 94.1%. Besides, the growth is 89.6% in test [13]; 96.3% in test [14]; 83% in test [15]; 96.1% in test [16]; 94.7% in test [17]; 75.8% in test [18].

On to `Cc1ccc(-c2nc(/C=N/Nc3cc(C)nc4ccc(Cl)cc34)c(C)o2)cc1`, for which the growth was 95.1% in test [1]; -41.2% (active) in test [2]; -81.2% (active) in test [3]; -99.7% (active) in test [4]; -54.8% (active) in test [5]; -100% (active) in [6]. Besides, the growth in test [7] is -63.6% (active); in [9], -51.3% (active); in test [19], -31.3% (active); in test [20] it was 0.444% (active); in test [10] it was -48.6% (active); in test [11] it was -88.6% (active). For the same compound, the growth in [12] was -65.4% (active); in test [13], -90.8% (active); in test [14] it was 96.3%; in test [15], -69.7% (active); in test [16] it was -80.8% (active); in test [17], -42.8% (active). In addition, the growth in [18] is -37.7% (active).

For `C=C1CCC2C3(C)COC(c4ccccc4Br)OC3CCC2(C)C1C/C=C1/C(=O)OCC1OC(C)=O` (configuration not stated), the growth in test [1] was -37.4% (active); in [2], -3.86% (active); in test [3], -43.7% (active); in test [4] it was 26%; in test [5] it was -48.5% (active); in [6], -80.2% (active). Besides, the growth in test [7] was -32.4% (active); in [8] it was 42.8%; in test [19], -45.5% (active); in test [20] it was -40.9% (active); in test [10], -47% (active); in test [11], -36.2% (active). Moreover, the growth in test [12] was -38.3% (active); in test [13], -62.2% (active); in test [15], -9.12% (active); in test [16], -88.8% (active); in test [17], -30.9% (active); in test [18] it was -3.45% (active).

In the case of `O=c1c2c3c(sc2n2c(CCl)nnc2n1Cc1ccccc1)CCCC3`, the growth is -83.1% (active) in test [1]; -35.4% (active) in test [2]; -82.8% (active) in test [3]; -83.2% (active) in [4]; -93.6% (active) in test [5]; -100% (active) in test [6]. Further, the growth in test [7] is -100% (active); in [8], 92.5%; in [19], -18.4% (active); in [20], -33.9% (active); in test [10] it was -38.8% (active); in [11], 7.48% (active). In addition, the growth in test [12] is -58.9% (active); in test [13], -99.3% (active); in [15], -42.9% (active); in test [16], -98.4% (active); in [17] it was -36.1% (active); in [18] it was 19%.

In the case of `O=C1C[C@H](Sc2nc(-c3ccc(F)cc3)cc(C(F)(F)F)n2)[C@H]2CO[C@@H]1O2`, the growth is 107% in test [1]; 107% in [2]; 92.4% in [3]; 88.3% in [4]; 99.2% in test [5]; 88.9% in test [6]. The growth in test [7] is 81.5%; in [9] it was 51.1%; in test [19] it was 78.3%; in test [20], 17.9%; in [10], 96.9%; in [11] it was 97.4%. In addition, the growth is 105% in [12]; 108% in test [13]; 108% in [14]; 115% in test [15]; 91.6% in test [16]; 109% in test [17]. Moreover, the growth in test [18] was 106%.

With `COc1ccc(S(=O)(=O)NCCNc2nccc(-c3c(-c4cccc([N+](=O)[O-])c4)nc4sccn34)n2)cc1`, the growth in [1] is 100%; in test [2], 82.1%; in test [3], 70.3%; in [4], 49.3%; in test [5], 108%; in test [6], 62.4%. The growth was 68.1% in [7]; 75.2% in [9]; 60.7% in test [19]; 78.4% in test [20]; 74% in [10]; 83.7% in test [11]. The growth in test [12] is 126%; in test [13], 63.1%; in test [14], 102%; in test [15] it was 67.3%; in test [16], 88.3%; in test [17], 91.1%. Besides, the growth in test [18] is 82%.

Regarding `O=C(CO[N+](=O)[O-])Nc1ccc(C(=O)/C=C/c2ccc3c(c2)OCO3)cc1`, the growth is 119% in test [1]; 99.7% in test [2]; 95.4% in [3]; 77.1% in test [4]; 111% in [5]; 99.2% in test [6]. Also, the growth in test [7] is 93%; in test [8], 107%; in test [9], 70%; in test [19] it was 99.7%; in test [10], 46.8%; in test [11] it was 75.8%. Also, the growth was 96.1% in test [13]; 111% in test [14]; 48.3% in test [15]; 80.6% in [16]; 103% in test [17]; 84.5% in test [18].

`CC(C)n1cc2c(N)ncnc2n1`: the growth is 89.5% in test [1]; 88.1% in test [2]; 98.2% in test [3]; 90% in [4]; 96.6% in [5]; 105% in test [6]. Also, the growth in test [7] was 79.4%; in [9] it was 109%; in [19], 98.2%; in [20], 97.5%; in [10] it was 107%; in test [11] it was 108%. The growth in test [12] is 109%; in test [13], 95.5%; in [14], 106%; in test [15], 107%; in [16] it was 104%; in test [17] it was 105%. Besides, the growth in test [18] was 107%.

With `C[C@H](CCC(=O)O)[C@H]1CC[C@H]2[C@@H]3CC[C@@H]4/C(=C\c5ccco5)C(=O)/C(=C\c5ccco5)C[C@]4(C)[C@H]3CC[C@]12C`, the growth is 73.2% in test [1]; 79.1% in test [2]; 56.3% in test [3]; 49.6% in test [4]; 109% in [5]; 46.6% in test [6]. The growth was 55.6% in [7]; 115% in test [8]; 0.613% (active) in test [9]; 0.809% (active) in test [19]; 3.68% (active) in [10]; 113% in [12]. Further, the growth is 80% in [13]; 121% in test [14]; 93% in test [15]; 69.3% in test [17]; 80% in test [18].

For the compound `O=C1C(=O)N(CCCCn2cc(CO)nn2)c2ccccc21`, the growth in test [1] was 98.8%; in test [2], 92.4%; in [3], 104%; in [4], 87.7%; in test [5], 102%; in test [6], 101%. Also, the growth was 87.8% in test [7]; 99.4% in test [8]; 104% in test [9]; 95.7% in [19]; 99.3% in test [10]; 98.6% in test [12]. For the same compound, the growth was 99.2% in [13]; 100% in test [14]; 106% in test [15]; 115% in test [16]; 98.8% in [17]; 100% in [18].

Regarding `Nc1cc(O)cc2cccnc12`, the growth in test [1] was 110%; in test [2], 104%; in [3] it was 72.5%; in test [4], 48.1%; in test [5], 104%; in test [6], 77.3%. Besides, the growth in [7] is 80.1%; in [9], 86.6%; in test [19], 93%; in test [20], 73%; in [10] it was 68.9%; in test [11], 80.9%. The growth was 107% in [12]; 105% in test [13]; 83.4% in test [14]; 53.4% in test [15]; 88.8% in [16]; 121% in test [17]. In test [18], the growth was 87.3%.

For `COc1ccc(-c2c3c(nc4n[nH]c(-c5ccc(Cl)cc5)c24)-c2ccccc2C(=O)C3=O)cc1`, the growth was -49.8% (active) in [1]; 59% in test [2]; 12% in test [3]; 0.604% (active) in [4]; -28.7% (active) in test [5]; 10.7% in test [6]. Also, the growth in test [7] is 47.1%; in test [8], 53.8%; in test [9], -6.2% (active); in test [19], 0.0593% (active); in test [11], 3.87% (active); in [13], 23%. For the same compound, the growth is 42.5% in [14], -17.2% (active) in test [16], 7.1% (active) in test [17] and -3.63% (active) in test [18].

For the compound `CN1CCN(c2ccc3nc(-c4ccc5nc(-c6ccc(OCCC(C)(C)C)cc6)[nH]c5c4)[nH]c3c2)CC1`, the growth in test [1] is 5.57% (active); in test [2], 52.8%; in [3], 75.4%; in test [4] it was 85.3%; in [5], 89.9%; in test [6], 64.4%. The growth is 65.4% in test [7]; 88.6% in test [8]; -50% (active) in test [9]; -41.2% (active) in test [19]; -48.9% (active) in test [11]; -2.35% (active) in test [12]. The growth in test [13] was 81.2%; in test [14], 88.8%; in test [15] it was 77.7%; in [16] it was -83.6% (active); in [17], 52.1%; in [18], 88%.

With `CCC(c1ccccc1)C(CC)c1ccc(O)c(O)c1` (configuration not stated), the growth in test [1] was 94.3%; in [2] it was 107%; in test [3], 91.9%; in test [4], 74.2%; in test [5], 106%; in test [6], 95.9%. Moreover, the growth in test [7] was 101%; in test [8], 110%; in test [19], 73.8%; in [20] it was 55.3%; in test [10], 102%; in test [11] it was 102%. Further, the growth in [12] is 115%; in test [13], 82.4%; in test [14], 112%; in test [15], 96.5%; in [16] it was 86%; in [17], 87.1%. For the same compound, the growth in test [18] was 96.1%.

As to `CS(=O)(=O)c1c(Nc2ccccc2)n[nH]c1N`, the growth in [1] is 113%; in [2] it was 116%; in [3] it was 95%; in [4] it was 96.4%; in test [5], 90.2%; in [6] it was 102%. Besides, the growth is 105% in test [7]; 115% in [8]; 91.1% in [9]; 98.6% in test [19]; 105% in test [11]; 102% in [12]. Further, the growth in test [13] was 117%; in test [14], 103%; in test [15] it was 112%; in [16] it was 121%; in test [17] it was 118%; in [18], 104%.

Regarding `Clc1ccc(-c2nnc(COc3ccccc3Cl)o2)cc1`, the growth is 99.1% in test [1]; 86.9% in [2]; 97.8% in test [3]; 77.5% in test [4]; 69.9% in [5]; 22.7% in test [6]. Also, the growth is 84.3% in test [7]; 92% in test [9]; 90.5% in test [19]; 83.3% in test [20]; 88.7% in test [10]; 76.6% in test [11]. The growth is 83.1% in [12]; 39.8% in test [13]; 95.7% in [14]; 83.6% in [15]; 81.6% in test [16]; 62% in test [17]. Besides, the growth in test [18] is 66.8%.
